# From PubChem
# Rows were chosen to be rich in hits. Some 8.2% of all compounds tested hit in one or more screens of this group.
# KB-3-1 cytotox: kills parental KB-3-1 adenocarcinoma cells; KB-3-1 viability, CellTiter-Glo ATP luminescence, 72 h; Potency, µM (series often up to 46.1 µM), actives largely listed as cytotoxic; actives 1.4% (n = 400,000); AID 1347075; note: % is set by controls: 0 for no effect and ±100 for the full control effect; nearly all actives have a fitted effect of over 60% in size
#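 Parental KB-3-1 viability, qHTS format: 72 h compound exposure, 37 °C; CellTiter-Glo; media-only wells and DMSO plates as controls; concentration-effect fits on corrected data.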
# MCF10A rerep: inducers of DNA re-replication in MCF 10A breast cells; MCF 10A DNA re-replication, Hoechst nuclear intensity, 48 h; Potency, µM (top dose mostly 46.1 µM), for inactives: at the top dose activity, positive = re-replication, most hits filed as activators; actives 2.9% (n = 350,000); AID 624296; note: % of control where 0% means no effect; nearly all actives have a fitted effect of over 50% in size
# KB-V1 cytotox: KB-V1 MDR subline cytotoxicity. KB-V1 MDR cells viability, CellTiter-Glo, 72 h. actives 3.4% (n = 400,000). Potency, µM (series often up to 46.1 µM), usual class: cytotoxic; note: % is set by controls: 0 for no effect and ±100 for the full control effect; nearly all actives have a fitted effect of over 60% in size
#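 qHTS viability screen in drug-selected KB-V1 MDR cells: 72 h compound treatment at 37 degrees C, ATP luminescence end point.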
# SW480 rerep: induces DNA re-replication in SW480 colon adenocarcinoma cells; SW480 DNA re-replication, Hoechst DNA content imaging, 48 h; Potency, µM (doses to about 46.1 µM), for inactives: at the highest dose re-replication activation, hits mostly activators; actives 1.8% (n = 340,000); note: % of control where 0% means no effect; nearly all actives have a fitted effect of over 55% in size
#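 Treated cells incubate 48 hr (37 C, 5% CO2), are stained 40 min with Hoechst, and nuclear fluorescence is enumerated; a rise in nuclei with high DNA signal marks re-replication.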
# ELG1 DNA repair: ELG1-dependent DNA repair inhibition; actives 2.3% (n = 330,000); HEK293T ELG1-luciferase reporter, luminescence, 16 h; DNA damage induced by 5-fluorouridine; Potency, µM (titrated, usually from 46.1 µM), inactives show at the top dose activity change, negative = inhibition, most hits filed as inhibitors; note: % is set by controls: 0 for no effect and ±100 for the full control effect; nearly all actives have a fitted effect of over 55% in size
#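 5-Fluorouridine DNA damage + compound/DMSO, 2,000 cells/well, 16 h, 37 °C/5% CO2. ONE-Glo, 30 min RT, luminescence. Readout = decrease in reporter signal.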
# The depositor's hits bear a star; i = inactive; ? = inconclusive; . = no result shown; [ ] = dose if it differs, or a comment. Calls come from the whole dose curve; as a rule, active = well fitted curve in the direction sought with a large enough effect; inconclusive = small, poorly fitted or top-dose-only effect, or another doubt; inactive = no such curve, though single readings can be large; an effect the other way counts as inactive or inconclusive. Potency is the fitted concentration of half-maximal effect.
SMILES,KB-3-1 cytotox,MCF10A rerep,KB-V1 cytotox,SW480 rerep,ELG1 DNA repair
Cc1cccc2sc(N(CCN(C)C)C(=O)/C=C/c3cccs3)nc12,?,23µM*,18µM*,?,-18%
Brc1ccc2c(c1)OCCOCCOCCOCCOCCOCCO2,i,1%,6.5µM*,7%,-29%
COC(=O)C1=C(C)NC2=C(C(=O)CC(c3cccs3)C2)C1c1ccsc1 (stereo unspecified),?,?,7.3µM*,?,?
O=C(Nc1ccc(Oc2ccccc2)cc1)c1ccc(Cn2c(=O)[nH]c3ccsc3c2=O)cc1,i,?,i,-4%,-7%
O=C(N/N=C/c1cccnc1)c1ccccc1OCc1cccc(Br)c1,i,1%,i,-5%,21µM*
Cn1cccc1-c1cc2n(n1)CCC(=O)N2CC(=O)Nc1ccc(F)cc1Cl,i,.,i,.,.
CC(OC(=O)c1cccc(S(=O)(=O)Nc2cccc(C(F)(F)F)c2)c1)C(=O)Nc1ccc2c(c1)OCCO2 (stereo unspecified),?,?,15µM*,8%,?
O=C(COc1ccccc1)NNc1c2ccccc2nc2ccccc12,i,22%,18µM*,-1%,21µM*
CCCC(=O)N1CCN(c2ccc(NC(=O)c3cc4ccccc4o3)cc2Cl)CC1,?,6.5µM*,?,2%,2.3µM*
COc1ccc(-c2sc3cc4c(cc3c2C#CC2(O)CCCCC2)OCO4)cc1,i,23µM*,i,-2%,-1%
O=C(CN(C1CCCCC1)S(=O)(=O)c1ccc(F)cc1)NCc1ccncc1,i,-11%,8.2µM*,-4%,3%
O=C(NCc1ccc(F)cc1)N1CCc2ccccc2C1,i,-2%,i,-28%,?
Cc1ccccc1Nc1nc(N)nc(COC(=O)c2cccc(S(=O)(=O)N(C)C)c2)n1,i,?,18µM*,2%,?
Cc1ccc2oc(-c3cccc(NC(=S)NC(=O)/C=C/c4ccco4)c3)nc2c1,?,9.2µM*,?,?,?
Cc1nc2ncnn2c(N2CCCC(C(=O)Nc3ccc4c(c3)CCC4)C2)c1C (stereo unspecified),?,4%,?,-6%,18µM*
CC(=O)Nc1ccc(S(=O)(=O)NCC2CCC(C(=O)NCCC3=CCCCC3)CC2)cc1 (stereo unspecified),i,16%,i,-1%,13%
O=C(NCc1ccc2c(c1)OCO2)C1CC(c2cccc(Br)c2)=NO1 (stereo unspecified),i,12µM*,i,-11%,1%
O=S(=O)(c1ccccc1)c1cnn(-c2ccccc2)c1-c1ccc(Cl)cc1,?,7%,15µM*,11%,?
COc1cc2c(cc1OC)C(C)N(C(=O)c1cc(Cl)nc(Cl)c1)CC2 (stereo unspecified),?,9.2µM*,i,8.2µM*,?
Cn1c(=O)c2c(nc(SCCN3CCCCC3)n2Cc2ccc(Cl)cc2)n(C)c1=O,i,0%,i,20%,?
Cc1ccc(S(=O)(=O)/N=C2/C=C(Sc3ncn[nH]3)C(=O)c3ccccc32)cc1,i,11%,?,8.2µM*,16µM*
COc1ccc(C(=O)/C=C/C(=O)N(CC(=O)NC2CCCCC2)Cc2ccccc2)c(O)c1,?,?,i,6.5µM*,?
COC(=O)c1cc(-c2ccc(C)o2)nc2ccccc12,i,23µM*,?,16µM*,0%
CCOc1ccc(CCNC(=O)c2cccc(S(=O)(=O)N3CCCCC3)c2)cc1OCC,?,?,6.5µM*,7%,?
CCN(Cc1ccccc1)c1ncnc2c1cnn2-c1ccc(F)cc1,i,.,?,.,.
SMILES,KB-3-1 cytotox,MCF10A rerep,KB-V1 cytotox,SW480 rerep,ELG1 DNA repair
CC1CN(C(=O)N2CCC(C(=O)NCCCc3ccccc3)CC2)c2cc(Cl)ccc2O1 (stereo unspecified),i,.,i,.,.
O=C(C1CCCN(S(=O)(=O)c2ccc(F)cc2)C1)N1CCCCC1 (stereo unspecified),i,?,i,-59%,15%
CC1(C)CC(=O)C=C(c2ccc(-c3ccc4[nH]ccc4c3)cc2)C1=O,8.2µM*,.,?,.,.
COc1ccc(N2CCN(S(=O)(=O)c3c(C)nc4sc(C)cn4c3=O)CC2)cc1,i,.,i,.,.
O/N=C(/CI)c1ccc2ccccc2c1,i,.,i,.,.
O=C(CCc1ccccc1Cl)NC1CCCN(c2ccc(C(F)(F)F)cn2)C1 (stereo unspecified),i,?,i,7%,6%
Nc1cccc(-c2nc3cc(S(=O)(=O)c4ccc5oc(-c6cccc(N)c6)nc5c4)ccc3o2)c1,?,?,?,6.5µM*,19%
Cc1c(CC(=O)N2CCN(C(=O)C3COc4ccccc4O3)CC2)c(=O)oc2cc(O)cc(O)c12 (stereo unspecified),i,-1%,i,?,?
COc1ccc(C(=O)c2sc3nc(-c4ccc(F)cc4)ccc3c2N)cc1,i,.,i,.,.
O=C(CN1CCOCC1)Nc1ccc(Br)cn1,i,?,i,21µM*,13%
Cc1ccccc1S(=O)c1ccccc1C(=O)O (stereo unspecified),i,-6%,i,-13%,16%
CN(C)/N=C/c1c(O)ccc2ccccc12,i,-4%,i,-6%,4%
CCCCn1nc(C(=O)N(CC(C)C)c2c(N)n(CCCC)c(=O)[nH]c2=O)c2ccccc2c1=O,?,0%,i,-5%,7%
CC1C(=O)N2CCCc3cc(NC(=O)c4ccccc4C(F)(F)F)cc1c32 (stereo unspecified),i,4%,i,19%,0%
Cc1nc2ccc(C(=O)OC(C)C(=O)c3c(C)[nH]c4ccccc34)cc2nc1C (stereo unspecified),i,.,i,.,.
Cc1ccc(Cl)cc1NC(=S)N/N=C/c1cccc2ccccc12,5.8µM*,8.2µM*,2.1µM*,8.2µM*,?
CSc1ncc(C(=O)Nc2ccccc2C(F)(F)F)c(-c2ccccc2)n1,i,.,i,.,.
CCOC(=O)C1=CC[C@@H](c2ccccc2)N(S(=O)(=O)c2ccc(C)cc2)[C@H]1C#N,i,.,i,.,.
Cc1nnc(SCC(=O)N(C)CC(=O)Nc2ccc(F)cc2)n1Cc1ccccc1,i,-2%,i,-1%,0%
O=C(CSc1nnc(-c2cccs2)n1-c1ccccc1)c1ccc2c(c1)OCCO2,i,6%,i,-6%,-7%
CCOC(=O)N1CCC2(CC1)C(C#N)=C(N)Oc1c2sc2nc(C)cc(C)c12,i,7.3µM*,i,?,?
C=CCn1c(SCC(=O)c2ccc(O)c(O)c2)nnc1-c1cccc(OC)c1,i,-9%,i,-3%,-10%
O=C(OCCO)c1c(C2=CCCCC2)oc2c1C(OCCO)CCC2 (stereo unspecified),i,.,i,.,.
NC(=O)c1c(NC(=O)c2cccc(N3C(=O)CCC3=O)c2)sc2c1CCCCC2,i,0%,i,-30%,?
O=c1[nH]c2cc3c(cc2cc1CN(Cc1nnnn1CC1CCCO1)C1CCCC1)OCO3 (stereo unspecified),i,1%,?,0%,15µM*
